# Screening results: PubChem, National Center for Advancing Translational Sciences (NCATS)
# The list is not random: actives were taken first. Their share in the collection is about 0.74%.
# Vif-APOBEC3F blk – qHTS for Inhibitors of Vif-A3F Interactions: qHTS; HeLa A3F-eYFP + Vif (tagged APOBEC3F with the HIV-1 protein that degrades it), YFP fluorescence increase; Potency, µM (top dose mostly 46.1 µM), without a hit: at the top dose activity, negative = active; 390,000 tested, 0.2% active; further: potency means the concentration at half of the fitted maximal effect; % of control where 0% means no effect; nearly all actives have a fitted effect of over 65% in size
#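 Fluorescence increase (Ex 488/Em 500-530) after overnight compound treatment at 37 deg C flags inhibition of Vif-driven A3F-eYFP loss in stable HeLa A3F-eYFP/Vif cells seeded overnight beforehand.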
# LDHA block – qHTS assay for inhibitors of human lactate dehydrogenase; activity change, % (values are at about 110 or 230 µM); purified LDHA, NADH/diaphorase-resazurin fluorescence; stronger effect = lower value; L-lactate dehydrogenase A chain (Homo sapiens), P00338; 480,000 tested, 0.15% active; AID 1347041, 2019; in the data active means activity change below about -30%; inconclusive means mostly about -25% to -30%;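 further: plate controls were DMSO wells for no effect and wells without enzyme for full effect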
#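 Human LDH5 (2 nM) was incubated with 0.06 mM NADH and 0.2 mM pyruvate for 5 min at room temperature in Tris pH 7.4. Remaining NADH was coupled through diaphorase/resazurin, and resorufin fluorescence was read at 0 and 20 min.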
# Glioma ERSR ind – qHTS for Inducers of the Endoplasmic Reticulum Stress Response (ERSR) in Human Glioma: qHTS; U87-MG GRP78 promoter luciferase reporter, 16 h; Potency, µM, for the others: top-dose activation, most hits filed as activators; 420,000 tested, 0.02% active; AID 602332, 2012; further: potency means the concentration at half of the fitted maximal effect; series mostly up to about 76 µM; % of control where 0% means no effect; nearly all actives have a fitted effect of over 35% in size
#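 Stably transfected U87-MG human glioma cells carrying a GRP78-based luminescent sensor were seeded at 1000 cells/well, pin-dosed with compounds and incubated 16 h. Luciferase reagent was then added, and end-point luminescence was read after 10 min at room temperature.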
# Vif-A3G inh – qHTS for Inhibitors of Vif-A3G Interactions: qHTS; 410,000 tested, 0.076% active; Potency, µM (highest dose often 46.1 µM), for inactives: at the highest dose activity, negative = active, most hits filed as inhibitors; HeLa A3G-eYFP + Vif (tagged APOBEC3G with the HIV-1 protein that degrades it), YFP fluorescence, overnight; further: potency means the concentration at half of the fitted maximal effect; on the % scale 0 is the no-effect control and ±100 the full control effect; nearly all actives have a fitted effect of over 60% in size
# Target sequence (Q9HC16 whole entry, looked up): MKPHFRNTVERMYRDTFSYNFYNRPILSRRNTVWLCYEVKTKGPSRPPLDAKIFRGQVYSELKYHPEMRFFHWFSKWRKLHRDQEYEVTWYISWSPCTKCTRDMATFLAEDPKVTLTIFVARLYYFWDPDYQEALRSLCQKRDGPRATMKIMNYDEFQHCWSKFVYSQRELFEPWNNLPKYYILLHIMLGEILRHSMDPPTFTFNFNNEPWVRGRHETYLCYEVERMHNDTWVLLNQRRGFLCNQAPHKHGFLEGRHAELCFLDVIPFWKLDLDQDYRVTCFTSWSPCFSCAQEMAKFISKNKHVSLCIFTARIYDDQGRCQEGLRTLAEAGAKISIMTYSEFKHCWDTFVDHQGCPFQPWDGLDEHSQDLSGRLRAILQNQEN
#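 Read-out is eYFP fluorescence (Ex 488/Em 500-530) from Vif-expressing HeLa A3G-eYFP cells; more signal means A3G escaped Vif-mediated degradation. Cells plated overnight, compound pinned in, incubated overnight at 37 deg C.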
# PINK1 expr mod – A Quantitative High throughput Screen to Identify Chemical Modulators of PINK1 Expression; PINK1 immunofluorescence, high-content cytometry, 24 h; Potency, µM (series often up to 76.6 µM), inactives show at the highest dose activation (PINK1 increase), most hits filed as activators; 410,000 tested, 0.2% active; AID 624263, 2012; active means well fitted activation curve with a large enough effect; inconclusive means small, poorly fitted or top-dose-only effect; cell line not stated here; further: potency means the concentration at half of the fitted maximal effect; % of control where 0% means no effect; nearly all actives have a fitted effect of over 65% in size
#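 Decision-based qHTS: stable cells, 24 h exposure to five compound concentrations, CCCP as control. Fixed cells stained for PINK1 plus nuclear, mitochondrial and cell markers, cytometer read.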
# pAkt inh – HTS Assay for Inhibitors of Akt Phophorylation: Primary Screen. Neuro2A IGF-stimulated pAkt S473 HTRF, 20 min; stronger effect = lower value. activity change, % for hits at 50 µM. 360,000 tested, 0.32% active. AID 651550, 2012; in the data active means activity change below about -80%; inconclusive means mostly about -51% to -80%; further: on the % scale 0 is the no-effect control and ±100 the full control effect
#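 Neuro2A cells in DMEM with 0.5% FBS, overnight at 37 deg C, given compound at single 50 µM final, then IGF (6 nM final) for 20 min at 37 deg C. Lysed; phospho-Akt Ser473 by HTRF after 24 h, 665/615 ratio.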
# The depositor's hits bear a star; i = inactive; ? = inconclusive; nt = no result given. Unless noted, the call rests on the fitted dose curve; in most records, active means well fitted curve in the direction sought with a large enough effect; inconclusive means small, poorly fitted or top-dose-only effect, or another doubt; inactive means no such curve, though single readings can be large; an effect the other way counts as inactive or inconclusive.
SMILES,Vif-APOBEC3F blk,LDHA block,Glioma ERSR ind,Vif-A3G inh,PINK1 expr mod,pAkt inh
O=C(COc1ccc(Br)cc1)Nc1ccc(C(=O)Nc2ccccc2C(=O)O)cc1,7%,-32*,-7%,-1%,0%,i
Cc1cc(C23CC4CC(CC(C4)C2)C3)ccc1O,nt,3,nt,nt,nt,nt
Cc1sc2ncnc(N3CCOCC3)c2c1-c1ccccc1,nt,7,nt,nt,nt,nt
COc1ccc(NC(=O)NCc2c(C)nn(C)c2C)c(OC)c1,nt,10,nt,nt,nt,nt
Cc1ccc(S(=O)(=O)N2CCOCC2)cc1NC(=O)CNCc1cccnc1,15%,-40*,-6%,1%,1%,i
CCC(C)NC(=O)c1cc2cc(OC)ccc2oc1=O (stereo not drawn),nt,-3,nt,nt,nt,nt
CCN(CC)CCN(C(=O)c1ccc2c(c1)CCCC2)c1nc2ccc(F)cc2s1,11%,14,3%,-5%,?,i
COc1ccc(N2CCN(C(=O)CSc3nnc4c(C)cc5ccc(C)c(C)c5n34)CC2)cc1,1%,0,-1%,1%,-1%,-119%*
COc1ccc(Br)cc1CN1CCN(Cc2c[nH]c3ccccc23)CC1,9%,-17,-10%,-8%,0%,i
CSC1=NSC2=NC(=O)/C(=C\c3coc4ccccc4c3=O)C(=N)N12,?,-6,3%,?,1%,i
COc1ccc(-c2ccc3c(c2)S(=O)(=O)c2cccc(C(=O)NCCOc4ccccc4)c2C3=O)cc1OC,?,-1,-4%,11µM*,35µM*,i
COc1ccccc1OCC(=O)/C=C1/N(C)c2ccccc2C1(C)C,0%,-1,-1%,-6%,0%,i
O=C(Oc1ccccc1)c1cc(O)c(O)c(O)c1,nt,-35*,5%,?,1%,i
CC(C)Oc1ccc(C(=O)NCc2cccnc2)cc1,-21%,-7,2%,1%,-1%,-119%*
Cc1ccc(O)c(NC(=O)c2cc(-c3ccccc3O)no2)c1,11µM*,12,5%,?,2%,nt
COc1ccc(NC(=O)C(C)n2nc(-c3ccc(C)cc3)c3c(c2=O)CCCC3)cc1 (stereo not drawn),nt,-14,nt,nt,nt,nt
CC(C(=O)NC(=O)NC12CC3CC(CC(C3)C1)C2)n1cnc2c1c(=O)n(C)c(=O)n2C (stereo not drawn),nt,-31*,nt,nt,nt,nt
Cc1cc(=O)oc2cc(OCC(=O)NCc3cccc(C(F)(F)F)c3)ccc12,nt,-3,nt,nt,nt,nt
CCCC[n+]1c(/C=C/c2ccc(N(C)C)cc2)sc2ccccc21,nt,1,-7%,0%,5µM*,nt
c1cc(SC2CCCCC2)cc(-c2nc3cnccn3c2NC2CCCCC2)c1,25µM*,5,-10%,?,7%,i
COc1ccccc1N(C)C(=O)C1CCN(c2nc3ccccc3o2)CC1,nt,-11,nt,nt,nt,nt
CC(=O)Nc1ccc(NC(=O)C(C)OC(=O)c2ccccc2NS(=O)(=O)c2cccs2)cc1 (stereo not drawn),-11%,-3,-2%,-5%,0%,i
O=c1[nH]c(/C=C/c2cccc3ccccc23)nc2ccccc12,13µM*,-10,3%,?,25%,i
Cc1csc(NC(=O)CCC(=O)N(CC(=O)NC2CCCC2)Cc2ccccc2)n1,11µM*,-6,?,?,3%,i
CCN(CC)c1ccc2cc(-c3nc(-c4ccc(OC)cc4)cs3)c(=O)oc2c1,-105%,0,-4%,6%,?,i
SMILES,Vif-APOBEC3F blk,LDHA block,Glioma ERSR ind,Vif-A3G inh,PINK1 expr mod,pAkt inh
O=C(Nc1nc(-c2ccc(Cl)s2)cs1)C1CC1,nt,-34*,nt,nt,nt,nt
COc1ccccc1NC(=O)COC(=O)c1cc(C)nc2ccccc12,-13%,-4,-5%,-3%,12%,i
Cc1ccc(NC(=S)NNC(=O)c2cccc([N+](=O)[O-])c2)cc1Cl,9%,1,1%,-9%,35µM*,i
CN1C(=O)C(N=Nc2ccc([N+](=O)[O-])cc2)SC1=S (stereo not drawn),1%,3,8%,-2%,45µM*,i
O=C(Nc1ccc(N2CCOCC2)cc1)c1cccc2ccccc12,-2%,2,1%,10µM*,9%,i
CCC(c1nnnn1CCOC)N(Cc1cc2cc(C)c(C)cc2[nH]c1=O)CC1CCCO1 (stereo not drawn),6%,-2,-4%,0%,-1%,-117%*
Cc1cc(SCC(=O)c2cccs2)nc2ccccc12,11µM*,-4,4%,?,9%,i
NC(=O)N/N=C/c1ccc(Br)cc1,nt,3,nt,nt,nt,nt
N#C/C(=C\Nc1ccc2cn[nH]c2c1)c1nc(-c2ccc(Cl)cc2)cs1,22µM*,2,12%,-21%,6%,i
CC(C)(C)c1ccc(C(=O)N/N=C/c2ccc3ccccc3c2)cc1,nt,0,nt,nt,nt,nt
Cc1nc(NCc2ccco2)[nH]c(=O)c1CCC(C)C,-6%,-5,1%,-2%,1%,i
CCN1CCN(CCOc2cccc(Oc3ccccc3)c2)CC1,8%,-33*,0%,9%,1%,i
Cc1ccc2c(C)c(CCC(=O)Nc3ccc(C(N)=O)cc3)c(=O)oc2c1,nt,-2,nt,nt,nt,nt
CCOC(=O)c1ccc(COC(=O)CCc2nc3ccccc3[nH]c2=O)o1,5%,-3,0%,-1%,-1%,-103%*
CC(Oc1ccc(Cl)cc1Cl)C(=O)Nc1cccnc1 (stereo not drawn),-7%,-1,-2%,-1%,0%,-112%*
Cc1ccc(C(=O)N2CCN(c3ccc(F)cc3)CC2)cc1S(=O)(=O)N1CCCCC1,?,0,-5%,-2%,?,i
CCCNC(=O)c1ccc2nc(-c3ccccc3)c(-c3ccccc3)nc2c1,-10%,2,-4%,0%,-1%,-120%*
COc1ccc(C(=O)/C=C/c2cccs2)c(OC(=O)c2ccco2)c1,nt,0,nt,nt,nt,nt
Cc1cnc(C(=O)OCc2ccccc2Cl)cn1,nt,-1,nt,nt,nt,nt
